Test results reported in PubChem BioAssay (NCATS).
Active and inactive are the calls of the source. Calls come from the whole dose curve; as a rule, active = well fitted activation curve with a large enough effect; inconclusive = small, poorly fitted or top-dose-only effect; inactive = flat fitted curve, though single readings scatter. Square brackets hold non-standard residues; d marks the D form. Peptide text beside a SMILES is read from it. Orn = NCCC[CH](N)C(=O)O

test: Confirmation and Secondary Assay for Modulators of Hemoglobin Beta Chain Splicing at IVS2 705 locus (AID 930); conditions: HeLa EGFP-705 splicing reporter, GFP fluorescence, 48 h; series mostly up to 46.1 µM; activation: at the top concentration; note: % of control where 0% means no effect
From the text: NIH Chemical Genomics Center [NCGC] NIH Molecular Libraries Screening Centers Network [MLSCN] MLSCN Grant: 1 X01 MH080684-01 PI Name: Dr. Ryszard Kole NCGC Assay Overview: Modulation of Alternative Splicing as Therapy Abnormal splicing is associated with a number of diseases, including cancer and genetic diseases such as cystic fibrosis, muscular dystrophy and beta-thalassemia. Alteration of disease associated splicing patterns provides a promising target for treatment. […] Mutations in the second intron of the b-globin gene at positions 654 or 705 are clinically relevant and cause mis-splicing which results in an out of frame gene product. […] EGFP-705 HeLa Cells as screen system. HeLa cell lines were stably transfected with a construct in which the EGFP (enhanced green fluorescent protein) cDNA was interrupted by the second intron of the beta-globin gene (IVS2-705). The ISV2 intron contains mutations which cause mis-splicing of EGFP and premature termination of EGFP which results in a nonfluorescent protein product. […] Expression of the transgene was driven by the CMV promoter. We concluded that a low molecular weight compound, which restored correct splicing of intron 2 would also generate functional EGFP protein, resulting in a fluorescent signal. Thus, the HeLa cells that express the EGFP-705 construct can be used for validation of splice site specificity of compounds identified in primary screening of the ISV2 654 construct.
NCGC Assay Protocol Summary: Confirmatory Screening. Freshly thawed HeLa EGFP-705 cells were seeded in 5 ul of optimem media (Invitrogen) containing 2 % fetal calf serum (Hyclone) and 1x penicillin/streptomycin (Invitrogen) at a concentration of 500 cells per well in 1536-well plates. Cells were incubated overnight at 37C in 5% CO2. The next day, cells were treated with DMSO, 500 nM antisense ISV2 654 PNA control oligo, or library compound and allowed to grow at 37C in 5% CO2 for 2 days. The PNA oligo blocked the mutation site in the intron and allowed proper (wild type) splicing to occur, resulting in full length EGFP expression and also allowed for optimization of the assay parameters. Plates were read in the Acumen Explorer (TTP Labtech) using 488 nm laser excitation and 500-520 nm emission PMT filter in a 1 x 8 uM capture mode. Fluorescnet objects ranging in size from 5 to 250 uM were measured and the total peak GFP intensity for each well was used for data analysis. Keywords: Thalassemia, beta-thalassemia, beta-globin, EGFP, ISV2 654, ISV2 705, SSO, PNA, antisense, splicing, MLSMR, MLSCN, NIH Roadmap, qHTS, NCGC

outcome, inactive:
CNC(=O)Oc1ccc2c(c1)[C@@]1(C)CCN(C)C1N2C (stereo not given in full), COc1cc(C2c3cc4c(cc3C(O)[C@H]3COC(=O)C23)OCO4)cc(OC)c1OC (stereo not given in full)

activation, inactive:
O=C1OC(C(O)CO)C(O)=C1O (stereo not given) -1.47%, COc1cc(C2c3cc4c(cc3C(OC3OC5COC(C)O[C@@H]5C(O)C3O)C3COC(=O)C23)OCO4)cc(OC)c1O (stereo not given in full) -0.637%, CC(=O)c1ccc[nH]1 1.33% [at 38.3 µM], Oc1ccc2c(c1)OCC1c3cc4c(cc3OC21)OCO4 (stereo not given) 1.33%, CC1(C)CC[C@]2(C(=O)O)CC[C@@]3(C)C(=CCC4[C@@]5(C)CCC(O)C(C)(C)C5CC[C@@]43C)C2C1 (stereo not given in full) 2.33%, CC(C)(C)NCC(O)COc1cccc2c1CC(O)C(O)C2 (stereo not given) 0.151%, C[N+]1(C)C2CC(OC(=O)C(CO)c3ccccc3)CC1C1OC12 (stereo not given) 2.63%, C[C@]12CCC(=O)C=C1CCC1C2C(O)C[C@]2(C)C1CC[C@]2(O)C(=O)COC(=O)CCC(=O)O (stereo not given in full) 1.54%, CCC1OC(=O)C(C)[C@@H](O[C@H]2C[C@@](C)(OC)C(O)C(C)O2)C(C)[C@@H](O[C@@H]2OC(C)CC(N(C)C)C2O)[C@@](C)(O)CC(C)C2NC(COCCOC)O[C@H](C2C)[C@@]1(C)O (stereo not given in full) 2.56%, CC1/C=C/C=C/C=C/C=C/C=C/C=C/C=C/C(OC2OC(C)C(O)C(N)C2O)CC2O[C@@](O)(CC(O)CC(O)C(O)CCC(O)CC(O)CC(=O)OC(C)[C@H](C)C1O)CC(O)C2C(=O)O (stereo not given in full) 2.06%, C=C1C2CC[C@@]3(C)C(c4ccoc4)OC(=O)C[C@@]13OC1CC(OC(C)=O)C(C)(C)C(CC(=O)OC)[C@@]12C (stereo not given in full) -0.391%, COc1cc2c(cc1OC)-c1c(oc3cc(O)cc(O)c3c1=O)CO2 0.732%, O=c1c(-c2ccc(O)cc2)coc2c(C3OC(CO)C(O)C(O)C3O)c(O)ccc12 (stereo not given) -1.55%, Cc1cc(=O)oc2cc(O)c(O)cc12 1.5% [at 38.3 µM], COC(=O)CC1C(C)(C)C(=O)C2CC3C4=CC(=O)OC(c5ccoc5)[C@]4(C)CCC3[C@@]1(C)C2=O (stereo not given in full) 1.25%, NC(=O)c1cc[n+](CC2=C(C(=O)O)N3C(=O)C(NC(=O)C(c4ccccc4)S(=O)(=O)[O-])C3SC2)cc1 (stereo not given) -0.148%, COC(=O)C1C(O)CC[C@H]2CN3CCc4c([nH]c5ccccc45)C3C[C@H]12 (stereo not given in full) 2.03% [at 38.3 µM], COc1cc2ccc(=O)oc2c(OC)c1OC 1.48%, COc1cc(OC)c2c(OC)c(-c3ccc4c(c3)OCO4)c(=O)oc2c1 0.0176% [at 38.3 µM], Cc1cc(O)c(C)c(O)c1C(=O)O 3.03%, CC1(C)CC[C@]2(C(=O)O)C(O)C[C@@]3(C)C(=CCC4[C@@]5(C)CCC(O)C(C)(C)C5CC[C@@]43C)C2C1 (stereo not given in full) -0.0143% [at 38.3 µM], CC1C(NC(=O)/C(=N/OC(C)(C)C(=O)O)c2csc(N)n2)C(=O)N1S(=O)(=O)O (stereo not given) 2.12%, Nc1nc2c(ncn2C2CC(O)C(CO)O2)c(=O)[nH]1 (stereo not given) -0.113% [at 38.3 µM], CNC1CCC(c2ccc(Cl)c(Cl)c2)c2ccccc21 (stereo not given) 0.495%, CCC(=O)OCC(=O)C1(OC(=O)CC)C(C)CC2C3CCC4=CC(=O)C=CC4(C)C3(Cl)C(O)CC21C (stereo not given) 0.241%, CC(=O)OC1CC2C(C)(C)C(=O)CC[C@]2(C)C2CC[C@]3(C)C(=CC(=O)OC3c3ccoc3)[C@]12C (stereo not given in full) 0.651%, COc1cc2c(c(OC)c1OC)-c1ccc(OC)c(=O)cc1C(NC(C)=O)CC2 (stereo not given) 0.24%, C=C1c2cccc(O)c2C(O)=C2C(=O)[C@]3(O)C(O)=C(C(N)=O)C(=O)C(N(C)C)C3C(O)C12 (stereo not given in full) 1.47%, OCC(O)C(O)C(O)C(O)C(O)CO (stereo not given) 0.612% [at 38.3 µM], CC(CCC(=O)O)C1CCC2C3CC[C@H]4CC(O)CC[C@@]4(C)C3CC[C@@]12C (stereo not given in full) 2.98%, CC1CCC2C(C)(C)C3CC12CC[C@]3(C)O (stereo not given in full) -1.27% [at 38.3 µM], C[C@]12CCC3c4ccc(O)cc4CCC3C1CCC2OC(=O)CCC1CCCC1 (stereo not given in full) 0.958%, COc1cc(OC)c2c(=O)c(-c3ccccc3)coc2c1 0.122% [at 38.3 µM], NC(N)=Nc1nc(CSCC/C(N)=N\S(N)(=O)=O)cs1 0.979%, Cc1nnc(SCC2=C(C(=O)O)N3C(=O)C(NC(=O)Cn4cnnn4)[C@@H]3SC2)s1 (stereo not given in full) 6.87%, COC(=O)c1c(C)cc(O)cc1O -0.337% [at 38.3 µM], CC(C)CC1NC(=O)C(CCCN)NC(=O)C(C(C)C)NC(=O)C2CCCN2C(=O)C(Cc2ccccc2)NC(=O)C(CC(C)C)NC(=O)C(CCCN)NC(=O)C(C(C)C)NC(=O)C2CCCN2C(=O)C(Cc2ccccc2)NC1=O (stereo not given) (cyclo(FPV[Orn]LFPV[Orn]L); configuration not given here) 1.32%, COc1ccc2c(=O)ccoc2c1 0.05% [at 38.3 µM]
